Laboratory results published in PubChem BioAssay (Tox21).
Activity calls are given as the source filed them. The call rests on the fitted dose curve; in most records, active means well fitted curve in the direction sought with a large enough effect in the repeat runs; inconclusive means weak or mixed curves; inactive means flat fitted curve, though single readings scatter.

Test: qHTS assay to test for compound auto fluorescence at 535 nm (green) in HEK293 cells (AID 720680)
Settings: green autofluorescence 485/535 nm; series mostly up to 91.3 µM
From the text: U.S. Tox21 Program National Center for Advancing Translational Sciences [NCATS] NIH Chemical Genomics Center [NCGC] U.S. Environmental Protection Agency [EPA] National Institutes of Environmental Health Sciences [NIEHS] National Toxicology Program [NTP] U.S. Food and Drug Administration [FDA] Tox21 Assay Overview: Compound auto fluorescence often interferes with screening of the compound library against various biological targets and signaling pathways. Some of these compounds may have fluorophoric properties. Such properties may interfere with the assay outputs resulting in false positives and/or negatives. To decrease such complications and ensure the compound activities are relevant in terms of biological response, the Tox21 10K compound library was screened for auto fluorescence. From the fluorophores used as reporter signals in our screening assays, the auto fluorescence equivalencies of compounds against three fluorophores have been evaluated: Triamterene, Fluorescein and Rose Bengal sodium for blue, green and red fluorescence, respectively. The fluorescence intensities were measured using Excitation/Emission wavelengths at 405/460nm, 485/535nm and 540/590nm for blue, green and red labels, respectively. This assay includes the green fluorescence data.
Tox21 Assay Protocol Summary: 2,000 HEK293 cells in 5 uL of culture medium containing 10% dialyzed FBS per well were dispensed into black wall/clear bottom 1536-well plates using a Multidrop Combi Dispenser (Thermo Scientific). The assay plates were incubated for 4-5 hr at 37C to allow cell attachment to the well bottom, followed by the transfer of 23 nL compound or DMSO vehicle by a pintool work station (Kalypsys, San Diego, CA). After the assay plates were incubated overnight at 37C and 5% CO2, fluorescence intensities in the assay plates were measured by an Envision (PerkinElmer, Shelton, CT) plate reader using three labels for measuring blue, green and red fluorescence at […] 460, 535 and 590nm respectively.

| Compound | outcome |
| --- | --- |
| CN(C)C(=O)Cl | inactive |
| COc1cc(-c2ccc(N)c(OC)c2)ccc1N | inactive |
| C=CC(=O)OCC(CC)CCCC (stereo not given) | inactive |
| CNC(=O)O/N=C/C(C)(C)S(C)=O (stereo not given) | inactive |
| CCOP(=S)(OCC)Oc1ccc([N+](=O)[O-])cc1 | inactive |
| Cl[C@H]1OCCO[C@@H]1Cl | inactive |
| Nc1cccc(Cl)c1 | inactive |
| Cl/C=C/Cl | inactive |
| COP(=S)(OC)SCN1C(=O)c2ccccc2C1=O | inactive |
| CN1C(=O)CCS(=O)(=O)C1c1ccc(Cl)cc1 (stereo not given) | inactive |
| O=[N+]([O-])c1ccc(Cl)cc1 | inactive |
| CCOP(=S)(OCC)Oc1cc(C)nc(C(C)C)n1 | inactive |
| Oc1c(Br)cc(Br)cc1Br | inactive |
| COS(=O)(=O)OC | inactive |
| CN(C)C(=O)C(c1ccccc1)c1ccccc1 | inactive |
| CC[N+](=O)[O-] | inactive |
| NNc1ccccc1 | inactive |
| COP(=S)(OC)Oc1ccc(SC)c(C)c1 | inactive |
| C=C(C)C(=O)OCC(CC)CCCC (stereo not given) | inactive |
| C=CC#N | inactive |

| Compound | outcome |
| --- | --- |
| C=CCN=C=S | inactive |
| N#Cc1cccc(C#N)c1 | inactive |
| Nc1ncc([N+](=O)[O-])s1 | inactive |
| c1ccc2c(c1)CCCC2 | inactive |
| OCc1ccco1 | inactive |
| CCCOC(=O)c1ccccc1C(=O)OCCC | inactive |
| OCCCCO | inactive |
| CN(C)C(=O)Nc1cccc(C(F)(F)F)c1 | inactive |
| N#Cc1ccccn1 | inactive |
| CCSC(=O)N1CCCCCC1 | inactive |
| C[C@H]1C(=O)O[C@@H]2CCN3CC=C(COC(=O)[C@](C)(O)[C@]1(C)O)[C@H]23 | inactive |
| CSc1nnc(C(C)(C)C)c(=O)n1N | inactive |
| CC(C)CCCCCCOC(=O)c1ccccc1C(=O)OCCCCCCC(C)C | inactive |
| Clc1cnc(Oc2ccc(Oc3ncc(Cl)cc3Cl)cc2)c(Cl)c1 | inactive |
| FC(F)(F)c1ccc(Cl)cc1 | inactive |
| O=[N+]([O-])c1cc([As](=O)(O)O)ccc1O | inactive |
| O=C(O)C(Br)Br | inactive |
| O=S(=O)(O)OOS(=O)(=O)O | inactive |
| CC(=O)C1CCOC1=O (stereo not given) | inactive |
| CNC(=O)O/N=C/C(C)(C)SC | inactive |
